Values joined by “and” are separate entries in the source; they are usually repeats but may differ in a detail not shown here. Equal values may be shown once. This is part of a sample that, as a whole, favours compounds with a hit. Of some 83,000 tested, about 20% had one in any assay.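 Values shown are percent growth following 48 h exposure of cells in 96-well plates to a single concentration of compound; below 10 was considered active.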 A number with no mark means an inactive call. Active and inactive are the calls of the source.
How the values were obtained:
Assay in all cases: NCI-60 one-dose screen, 48 h (100 = growth as untreated, 0 = no growth, -100 = all killed)
HCT-15 colon = system: HCT-15 colon
HT29 colon = system: HT29 colon
SNB-75 CNS = system: SNB-75 CNS
SNB-19 CNS = system: SNB-19 CNS
U251 CNS = system: U251 CNS
PC-3 prostate = system: PC-3 prostate
SK-MEL-5 melanoma = system: SK-MEL-5 melanoma
UACC-62 melanoma = system: UACC-62 melanoma
LOX IMVI melanoma = system: LOX IMVI melanoma
SK-MEL-28 melanoma = system: SK-MEL-28 melanoma

`CCN(Cc1ccccc1)c1ccc(/C=C2\COc3ccccc3C2=O)cc1` showed a growth (HCT-15 colon; 10 µM) of 94%, a growth (HCT-15 colon; 100 µM) of 23.6% and a growth (HT29 colon; 10 µM) of 99.7%. The growth (HT29 colon; 100 µM) was 5.56% (active), the growth (SNB-75 CNS; 10 µM) was 93.2% and the growth (SNB-75 CNS; 100 µM) was 57.6%. It also gave a growth (SNB-19 CNS; 10 µM) of 98.9%, a growth (SNB-19 CNS; 100 µM) of 50.4% and a growth (U251 CNS; 10 µM) of 96%. It also gave a growth (U251 CNS; 100 µM) of 19.1%, a growth (PC-3 prostate; 10 µM) of 87.1% and a growth (PC-3 prostate; 100 µM) of 26.5%. The growth (SK-MEL-5 melanoma; 10 µM) was 102%, the growth (SK-MEL-5 melanoma; 100 µM) was 6.96% (active) and the growth (UACC-62 melanoma; 10 µM) was 87%. The growth (UACC-62 melanoma; 100 µM) was 31%, the growth (LOX IMVI melanoma; 10 µM) was 96.3% and the growth (LOX IMVI melanoma; 100 µM) was 37.5%. It also gave a growth (SK-MEL-28 melanoma; 10 µM) of 99.9% and a growth (SK-MEL-28 melanoma; 100 µM) of 53.1%.

In the case of `COc1ccc(CCNC(=O)COc2cc3c(Nc4ccc(F)c(Cl)c4)ncnc3cc2OC)cc1OC`, the growth (HCT-15 colon; 10 µM unless noted) is reported as 91.2%, the growth (HT29 colon; 10 µM unless noted) is reported as 95.5% and the growth (SNB-75 CNS; 10 µM unless noted) is reported as 94.6%. For the same compound, the growth (SNB-19 CNS; 10 µM unless noted) was 84.2%, the growth (U251 CNS; 10 µM unless noted) was 103% and the growth (PC-3 prostate; 10 µM unless noted) was 92.1%. It also gave a growth (SK-MEL-5 melanoma; 10 µM unless noted) of 92.5%, a growth (UACC-62 melanoma; 10 µM unless noted) of 95.7% and a growth (LOX IMVI melanoma; 10 µM unless noted) of 90.1%. For the same compound, the growth (SK-MEL-28 melanoma; 10 µM unless noted) was 98.4%.

In the case of `CN1CCN(Cc2ccc(NC(=O)c3nc4ccc5[nH]ncc5c4c4c3CCCC4)cc2C(F)(F)F)CC1`, the growth (HCT-15 colon; 10 µM unless noted) is reported as -74.6% (active), the growth (HT29 colon; 10 µM unless noted) is reported as -83.2% (active) and the growth (SNB-75 CNS; 10 µM unless noted) is reported as -90% (active). The growth (SNB-19 CNS; 10 µM unless noted) was -88.8% (active), the growth (U251 CNS; 10 µM unless noted) was -91% (active) and the growth (PC-3 prostate; 10 µM unless noted) was -83.5% (active). The growth (SK-MEL-5 melanoma; 10 µM unless noted) was -92.6% (active), the growth (UACC-62 melanoma; 10 µM unless noted) was -87.5% (active) and the growth (LOX IMVI melanoma; 10 µM unless noted) was -94.9% (active). For the same compound, the growth (SK-MEL-28 melanoma; 10 µM unless noted) was -85.8% (active).

`COc1ccc2c(c1)CCNC21C(=O)Nc2c(Br)cc(Br)cc21` (stereo unspecified) was tested, and the growth (HCT-15 colon; 10 µM unless noted) was 104%, the growth (HT29 colon; 10 µM unless noted) was 104% and the growth (SNB-75 CNS; 10 µM unless noted) was 70.6%. It also gave a growth (SNB-19 CNS; 10 µM unless noted) of 91.5%, a growth (U251 CNS; 10 µM unless noted) of 96.7% and a growth (PC-3 prostate; 10 µM unless noted) of 97.9%. It also gave a growth (SK-MEL-5 melanoma; 10 µM unless noted) of 98.4%, a growth (UACC-62 melanoma; 10 µM unless noted) of 86.6% and a growth (LOX IMVI melanoma; 10 µM unless noted) of 102%. The growth (SK-MEL-28 melanoma; 10 µM unless noted) was 101%.

For `CC(=O)/C=C/c1ccc(N(C)Cc2ccc(C(C)(C)C)cc2)cc1`, the growth (HCT-15 colon; 10 µM) was 87.5%, the growth (HCT-15 colon; 100 µM) was -36.9% (active) and the growth (HT29 colon; 10 µM) was 78.1%. For the same compound, the growth (HT29 colon; 100 µM) was -10.7% (active), the growth (SNB-75 CNS; 10 µM) was 102% and the growth (SNB-75 CNS; 100 µM) was -59.5% (active). For the same compound, the growth (U251 CNS; 10 µM) was 89.8%, the growth (U251 CNS; 100 µM) was -100% (active) and the growth (PC-3 prostate; 10 µM) was 77.6%. The growth (PC-3 prostate; 100 µM) was -26.1% (active), the growth (SK-MEL-5 melanoma; 10 µM) was 74.7% and the growth (SK-MEL-5 melanoma; 100 µM) was -100% (active). The growth (UACC-62 melanoma; 10 µM) was 78.8%, the growth (UACC-62 melanoma; 100 µM) was -57.1% (active) and the growth (LOX IMVI melanoma; 10 µM) was 80.1%. For the same compound, the growth (LOX IMVI melanoma; 100 µM) was -100% (active), the growth (SK-MEL-28 melanoma; 10 µM) was 92.5% and the growth (SK-MEL-28 melanoma; 100 µM) was -82.3% (active).

For `COc1cc(-c2nc(SCCC(C)C)nc(Nc3ccc(F)cc3)c2C#N)cc(OC)c1OC`, the growth (HCT-15 colon; 10 µM unless noted) was 88.8%, the growth (HT29 colon; 10 µM unless noted) was 55% and the growth (SNB-75 CNS; 10 µM unless noted) was 30.8%. It also gave a growth (SNB-19 CNS; 10 µM unless noted) of 45.5%, a growth (U251 CNS; 10 µM unless noted) of 29.7% and a growth (PC-3 prostate; 10 µM unless noted) of 75.9%. The growth (SK-MEL-5 melanoma; 10 µM unless noted) was 97.6%, the growth (UACC-62 melanoma; 10 µM unless noted) was 80.5% and the growth (LOX IMVI melanoma; 10 µM unless noted) was 79.2%. For the same compound, the growth (SK-MEL-28 melanoma; 10 µM unless noted) was 104%.

In the case of `OCCN1CCN(CC/C=C2\c3ccccc3Sc3ccc(Cl)cc32)CC1`, the growth (HCT-15 colon; 10 µM unless noted) is reported as -38.8% (active) and 8.86% (active), the growth (HT29 colon; 10 µM unless noted) is reported as -41.8% (active) and -43.3% (active) and the growth (SNB-75 CNS; 10 µM unless noted) is reported as 60.2% and 133%. For the same compound, the growth (SNB-19 CNS; 10 µM unless noted) was 58.4% and 72.6%, the growth (U251 CNS; 10 µM unless noted) was 27.6% and 28.6% and the growth (PC-3 prostate; 10 µM unless noted) was 33.6% and 39.2%. The growth (SK-MEL-5 melanoma; 10 µM unless noted) was -83.5% (active) and -91.7% (active), the growth (UACC-62 melanoma; 10 µM unless noted) was -93.8% (active) and -68.5% (active) and the growth (LOX IMVI melanoma; 10 µM unless noted) was -30.2% (active) and 1.96% (active). For the same compound, the growth (SK-MEL-28 melanoma; 10 µM unless noted) was -100% (active) and -78.1% (active).

Work on `COc1ccc(C(=O)/C=C/c2ccc(OCc3cccc(C(F)(F)F)c3)c(OC)c2)cc1OC` yielded a growth (HCT-15 colon; 10 µM) of 73%, a growth (HCT-15 colon; 100 µM) of 14.4% and a growth (HT29 colon; 10 µM) of 54.3%. The growth (HT29 colon; 100 µM) was 19.6%, the growth (SNB-75 CNS; 10 µM) was 93.6% and the growth (SNB-75 CNS; 100 µM) was -27.5% (active). For the same compound, the growth (SNB-19 CNS; 10 µM) was 93.9%, the growth (SNB-19 CNS; 100 µM) was -21.9% (active) and the growth (U251 CNS; 10 µM) was 75%. The growth (U251 CNS; 100 µM) was -51.7% (active), the growth (PC-3 prostate; 10 µM) was 69.1% and the growth (PC-3 prostate; 100 µM) was -7.78% (active). For the same compound, the growth (SK-MEL-5 melanoma; 10 µM) was 76.5%, the growth (SK-MEL-5 melanoma; 100 µM) was -34.4% (active) and the growth (UACC-62 melanoma; 10 µM) was 78.4%. The growth (UACC-62 melanoma; 100 µM) was 20.7%, the growth (LOX IMVI melanoma; 10 µM) was 51% and the growth (LOX IMVI melanoma; 100 µM) was 10%. For the same compound, the growth (SK-MEL-28 melanoma; 10 µM) was 101% and the growth (SK-MEL-28 melanoma; 100 µM) was 46.3%.

`CC(=O)/C=C/c1ccc(OCc2ccc(C(C)(C)C)cc2)cc1` was tested, and the growth (HCT-15 colon; 10 µM) was 64.7%, the growth (HCT-15 colon; 100 µM) was 22.2% and the growth (HT29 colon; 10 µM) was 42.4%. The growth (HT29 colon; 100 µM) was 8.01% (active), the growth (SNB-19 CNS; 10 µM) was 98.5% and the growth (SNB-19 CNS; 100 µM) was 28.5%. For the same compound, the growth (U251 CNS; 10 µM) was 88.9%, the growth (U251 CNS; 100 µM) was 37.7% and the growth (PC-3 prostate; 10 µM) was 79.1%. For the same compound, the growth (PC-3 prostate; 100 µM) was 14%, the growth (SK-MEL-5 melanoma; 10 µM) was 50.3% and the growth (SK-MEL-5 melanoma; 100 µM) was -6.85% (active). The growth (UACC-62 melanoma; 10 µM) was 74.2%, the growth (UACC-62 melanoma; 100 µM) was -3.4% (active) and the growth (LOX IMVI melanoma; 10 µM) was 62.3%. The growth (LOX IMVI melanoma; 100 µM) was 32%, the growth (SK-MEL-28 melanoma; 10 µM) was 85.5% and the growth (SK-MEL-28 melanoma; 100 µM) was -1.32% (active).

From PubChem BioAssay (NCI)
